According to PubChem BioAssay:
The source made the active and inactive calls.

Tests used:
[1] = test system: PRMT1 (protein arginine N-methyltransferase 1); test: small molecules binding arginine methyltransferase PRMT1 – biochemical, small-molecule microarray, 635 nm fluorescence, primary screen (AID 1088); details: higher = more signal;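 note: binding of Prmt1 protein to compounds spotted on small-molecule microarray slides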
[2] = growth effects on S. cerevisiae YJM789 – YJM789 clinical isolate, OD600, 24 h, basal, primary screen (AID 1089); details: higher = more signal, called active from +8 up or from −8 down;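 note: growth of clinical yeast isolate S. cerevisiae YJM 789 seeded 1000 cells per well; test concentration not given here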
[3] = S. pombe growth modifiers, basal conditions – strain 972, OD600, 24 h, no modulator, primary screen (AID 1090);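 note: basal condition with compound alone and no growth modifier present; test concentration not given here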; details: S. pombe 972 growth, higher = more signal, called active from +8 up or from −8 down
[4] = budding yeast growth modifiers under rapamycin – strain BY4716, OD600, 96 h, primary screen (AID 1091); note: test concentration not given here; details: S. cerevisiae BY4716 + rapamycin, higher = more signal, called active from +8 up or from −8 down
[5] = molecular target: Torsin-1A-interacting protein 2 (Homo sapiens) (UniProt Q8NFQ8); test: small molecules binding lysate-expressed LULL1 – cell lysate, human LULL1 lysate, 635/667 nm fluorescence, primary screen (AID 1092); details: small-molecule microarray, hLULL1 lysate binding, 635 nm fluorescence; higher = more signal;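 note: probe is lysate of COS7 cells overexpressing human LULL1; score merges per-feature 667 nm fluorescence with signal-to-noise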
Chain of Torsin-1A-interacting protein 2 (Homo sapiens) (Q8NFQ8 whole entry, looked up): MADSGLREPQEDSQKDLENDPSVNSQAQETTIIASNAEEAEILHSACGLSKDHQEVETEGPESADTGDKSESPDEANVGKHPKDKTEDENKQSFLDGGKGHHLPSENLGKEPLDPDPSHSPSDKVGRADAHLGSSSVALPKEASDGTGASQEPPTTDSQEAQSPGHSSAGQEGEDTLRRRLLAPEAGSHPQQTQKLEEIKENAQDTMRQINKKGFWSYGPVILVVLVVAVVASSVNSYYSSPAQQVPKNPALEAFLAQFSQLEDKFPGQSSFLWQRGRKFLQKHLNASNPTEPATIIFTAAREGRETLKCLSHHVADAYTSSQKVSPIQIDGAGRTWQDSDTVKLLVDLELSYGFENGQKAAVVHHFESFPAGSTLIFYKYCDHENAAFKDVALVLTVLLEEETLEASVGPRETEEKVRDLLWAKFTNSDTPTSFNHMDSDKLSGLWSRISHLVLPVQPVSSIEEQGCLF

[6] = optical density change of DRC41 E. coli – strain DRC41, OD650, 24 h, E. coli filamentation project, primary screen (AID 1093);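 note: MC1000 strain lacking acrAB efflux and sulA so SOS filamentation is blocked; test concentration not given here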; details: E. coli DRC41 growth, higher = more signal, called active from +8 up or from −8 down
[7] = probe aLefty2 binding to arrayed compounds – biochemical, biotinylated probe, 635/667 nm fluorescence, primary screen (AID 1094); details: small-molecule microarray, higher = more signal;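 note: score merges spot fluorescence near 667 nm with spot signal-to-noise ratio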
[8] = test system: Noggin (protein binding on small-molecule microarray); test: small molecules binding Noggin protein – biochemical, 635/667 nm fluorescence, primary screen (AID 1095); details: 635 nm fluorescence, higher = more signal;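 note: score merges 667 nm feature fluorescence with signal to noise over triplicate slides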
[9] = molecular target: Neurogenic locus notch homolog protein 3 (Homo sapiens) (UniProt Q9UM47); test: small molecules binding NOTCH3 protein – biochemical, 635/667 nm fluorescence, primary screen (AID 1096); details: small-molecule microarray, 635 nm fluorescence, higher = more signal
Chain of Neurogenic locus notch homolog protein 3 (Homo sapiens) (Q9UM47 whole entry, looked up): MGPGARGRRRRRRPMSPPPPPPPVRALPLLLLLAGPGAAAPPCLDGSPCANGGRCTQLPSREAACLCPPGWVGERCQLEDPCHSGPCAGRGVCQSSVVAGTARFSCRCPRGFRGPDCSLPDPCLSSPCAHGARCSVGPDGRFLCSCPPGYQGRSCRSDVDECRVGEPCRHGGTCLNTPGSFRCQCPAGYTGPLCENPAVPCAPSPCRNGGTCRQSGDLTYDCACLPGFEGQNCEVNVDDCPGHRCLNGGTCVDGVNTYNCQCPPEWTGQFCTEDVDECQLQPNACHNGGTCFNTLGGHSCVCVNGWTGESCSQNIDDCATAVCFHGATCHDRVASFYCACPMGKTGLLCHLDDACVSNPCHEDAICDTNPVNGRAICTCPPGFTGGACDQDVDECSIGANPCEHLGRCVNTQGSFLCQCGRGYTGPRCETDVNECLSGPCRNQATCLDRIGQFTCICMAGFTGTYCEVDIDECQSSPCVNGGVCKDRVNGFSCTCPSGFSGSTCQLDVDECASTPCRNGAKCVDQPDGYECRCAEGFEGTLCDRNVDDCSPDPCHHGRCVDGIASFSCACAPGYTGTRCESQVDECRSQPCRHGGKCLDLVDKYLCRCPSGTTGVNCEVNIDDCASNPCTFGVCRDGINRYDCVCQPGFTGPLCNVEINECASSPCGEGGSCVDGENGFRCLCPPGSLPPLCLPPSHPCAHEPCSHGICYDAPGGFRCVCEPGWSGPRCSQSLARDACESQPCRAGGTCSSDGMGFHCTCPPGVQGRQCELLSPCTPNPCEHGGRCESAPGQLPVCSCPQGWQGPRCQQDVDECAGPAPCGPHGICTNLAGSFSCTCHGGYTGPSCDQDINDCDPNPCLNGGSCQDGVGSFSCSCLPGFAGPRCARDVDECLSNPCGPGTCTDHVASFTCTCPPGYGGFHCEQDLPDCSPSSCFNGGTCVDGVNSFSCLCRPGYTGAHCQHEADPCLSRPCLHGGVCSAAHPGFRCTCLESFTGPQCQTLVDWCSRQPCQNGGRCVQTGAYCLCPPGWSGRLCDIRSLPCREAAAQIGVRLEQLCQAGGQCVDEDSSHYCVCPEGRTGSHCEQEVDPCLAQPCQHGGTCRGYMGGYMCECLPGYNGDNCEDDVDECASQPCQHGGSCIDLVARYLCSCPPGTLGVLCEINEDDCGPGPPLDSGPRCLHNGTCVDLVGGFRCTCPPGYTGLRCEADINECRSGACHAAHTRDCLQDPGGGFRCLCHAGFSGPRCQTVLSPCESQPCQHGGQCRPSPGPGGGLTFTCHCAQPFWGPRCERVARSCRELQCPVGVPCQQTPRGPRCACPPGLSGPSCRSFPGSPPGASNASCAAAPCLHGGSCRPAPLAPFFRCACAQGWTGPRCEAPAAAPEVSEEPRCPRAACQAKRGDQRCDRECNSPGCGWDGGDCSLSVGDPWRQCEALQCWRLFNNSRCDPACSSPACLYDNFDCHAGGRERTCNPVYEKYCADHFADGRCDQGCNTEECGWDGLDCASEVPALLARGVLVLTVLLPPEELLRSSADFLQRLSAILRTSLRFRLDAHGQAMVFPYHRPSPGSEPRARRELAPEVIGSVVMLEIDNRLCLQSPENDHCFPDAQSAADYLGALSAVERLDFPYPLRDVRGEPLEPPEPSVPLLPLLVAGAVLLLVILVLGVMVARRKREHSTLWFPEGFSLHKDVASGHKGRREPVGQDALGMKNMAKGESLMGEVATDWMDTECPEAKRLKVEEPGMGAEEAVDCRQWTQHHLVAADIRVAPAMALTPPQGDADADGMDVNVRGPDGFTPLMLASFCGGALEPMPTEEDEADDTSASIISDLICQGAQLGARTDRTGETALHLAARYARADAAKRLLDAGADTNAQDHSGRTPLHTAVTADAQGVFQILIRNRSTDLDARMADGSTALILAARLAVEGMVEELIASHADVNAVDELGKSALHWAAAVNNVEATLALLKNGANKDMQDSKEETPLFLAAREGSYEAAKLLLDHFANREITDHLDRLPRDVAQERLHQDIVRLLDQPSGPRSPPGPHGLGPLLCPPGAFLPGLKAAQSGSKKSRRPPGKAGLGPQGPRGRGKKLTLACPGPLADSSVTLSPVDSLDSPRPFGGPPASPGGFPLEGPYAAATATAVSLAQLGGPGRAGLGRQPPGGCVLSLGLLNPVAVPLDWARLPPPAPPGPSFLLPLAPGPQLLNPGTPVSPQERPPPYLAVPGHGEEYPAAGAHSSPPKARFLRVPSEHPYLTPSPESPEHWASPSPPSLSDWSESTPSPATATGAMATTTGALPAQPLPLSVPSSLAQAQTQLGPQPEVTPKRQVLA

[10] = probe aEGFR binding to arrayed compounds – biochemical, biotinylated probe, 635/667 nm fluorescence, primary screen (AID 1097); details: small-molecule microarray, higher = more signal;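 note: probe is a biotinylated anti-EGFR antibody binding compounds printed on slides; score combines fluorescence near 667 nm and signal to noise of each spot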

SMILES	composite z-score [1]	z-score [2]	z-score [3]	z-score [4]	composite z-score [5]	z-score [6]	composite z-score [7]	composite z-score [8]	composite z-score [9]	composite z-score [10]
COc1cc(NN2C(C(O)c3ccco3)C=CC3C(=O)N(C)C(=O)C32)cc(OC)c1OC (stereo not given)	0.865	-0.0402 (inactive)	1.06 (inactive)	0.462 (inactive)	0.873	-1.87 (inactive)	0.413	0.382	-0.254	0.232
CC(C)N1C(=O)C[C@@](C(=O)NC2CC2)(c2ccc([N+](=O)[O-])cc2)[C@H]1c1ccc(CO)cc1	0.978	-0.195 (inactive)	-1.08 (inactive)	0.601 (inactive)	3.25	0.718 (inactive)	0.0702	-1.15	-0.46	-0.281
C=CCOC(=O)[C@@H]1[C@H]2C(=O)O[C@H](c3ccccc3)[C@H](c3ccccc3)N2[C@H](c2ccc(OCCOC(=O)[C@@H]3C[C@@H]4C(=O)N[C@@H](CCCC[N+](C)(C)C)C(=O)N4[C@@H]3c3ccc(O)cc3)cc2)[C@@]12C(=O)Nc1ccc(I)cc12	1.53	0.954 (inactive)	-1.48 (inactive)	1.02 (inactive)	2.21	-0.0235 (inactive)	-0.103	0.989	1.07	-0.0006
C=C(C(=O)CC[C@H](OC(=O)c1ccccc1-c1ccccc1C(=O)O)c1cccc(OCCO)c1)C(C)C	0.0697	0.521 (inactive)	-0.561 (inactive)	-0.518 (inactive)	-0.138	-0.164 (inactive)	-0.191	0.437	0.324	-0.18
NC(=O)NCC#Cc1ccc2c(c1)[C@]1(C(=O)N2)[C@H](c2ccccc2OCCO)N2[C@H](c3ccccc3)[C@H](c3ccccc3)OC(=O)[C@H]2[C@@H]1C(=O)O	0.507	0.798 (inactive)	-0.602 (inactive)	-0.675 (inactive)	1.31	1.4 (inactive)	-0.0201	0.192	-0.199	-0.185
NC(=O)[C@@]1(Cc2ccccc2)COC(c2ccc(OCCCO)cc2)=N1	-0.57	1.2 (inactive)	0.196 (inactive)	1.19 (inactive)	3.05	1.05 (inactive)	-0.0736	-0.555	-0.537	-0.136
CC(C)[Si](C#C[Si](C(C)C)(C(C)C)C(C)C)(O[C@H](c1ccccc1)c1cn(Cc2ccccc2)nn1)C(C)C	1.26	0.242 (inactive)	0.641 (inactive)	0.0108 (inactive)	0.754	0.769 (inactive)	-0.028	0.751	0.361	0.0129
O=C1O[C@@H](c2ccccc2)[C@@H](c2ccccc2)N2[C@@H](c3ccc(O)cc3)[C@]3(C(=O)Nc4ccc(C#CCCO)cc43)[C@@H](C(=O)N3CCN(c4ncccn4)CC3)[C@H]12	1.54	2.72 (inactive)	2 (inactive)	6.45 (inactive)	1.04	2.07 (inactive)	-0.698	1.74	1.09	-0.257
CC1CC/C=C\[C@H]2OC34C=CCN(C(C)(C)C)C(=O)[C@H]3N(CCCCCO)C(=O)[C@@H]4C2C(=O)O1 (stereo not given in full)	-0.187	-0.0244 (inactive)	0.531 (inactive)	-0.615 (inactive)	-0.0626	-0.129 (inactive)	-0.261	-0.673	-0.284	-0.262
CCCN1C(=O)[C@@]2(Cc3ccccc31)N=C(c1ccc(OCCCO)cc1)O[C@H]2c1ccccc1	1.46	-0.306 (inactive)	-7.39 (inactive)	0.99 (inactive)	2.58	-0.0139 (inactive)	0.235	0.643	0.355	0.0192
COc1ccc(CCNC(=O)[C@@]2(Sc3ccc(C)cc3)CC(=O)N(Cc3ccccc3C(F)(F)F)[C@@H]2c2ccc(CO)cc2I)cc1	1	-1.65 (inactive)	-4.64 (inactive)	1.22 (inactive)	1.97	0.404 (inactive)	-0.0668	-1.46	-1.03	-0.264
COc1ccc([Si](C)(C)[C@@H]2[C@@H](CCO)O[C@]3(C(=O)N(Cc4ccccc4)c4ccc(N5CCOC5=O)cc43)[C@H]2C)cc1	1.51	2.55 (inactive)	-0.522 (inactive)	17.5 (active)	1.78	1.44 (inactive)	-0.0722	0.446	0.693	-0.14
Oc1ccc2cc[n+](Cc3cc4c(cc3Br)OCO4)cc2c1	0.621	1.07 (inactive)	-1.41 (inactive)	0.645 (inactive)	-0.252	-0.603 (inactive)	0.0894	-0.883	-1.11	-0.211
CC[C@@H]1C=C(C(=O)O)[C@H](c2ccccc2)N1S(=O)(=O)c1ccc(C)cc1	0.598	-1.14 (inactive)	0.231 (inactive)	-0.12 (inactive)	2.87	-0.749 (inactive)	0.262	0.103	0.981	0.0638
C[N+](C)(C)CCCC[C@@H]1NC(=O)[C@@H]2C[C@H](C(=O)NCCCCCCN)[C@H](c3cccc(OCCO)c3)N2C1=O	1.45	-0.344 (inactive)	-4.23 (inactive)	-0.244 (inactive)	2.44	0.0037 (inactive)	1.26	0.47	0.748	0.617
C=C[C@H](C)[C@H](OC(=O)Nc1ccc(SC)cc1)c1ccc(OCCO)cc1	1.31	-3.79 (inactive)	-2.34 (inactive)	0.375 (inactive)	1.53	0.938 (inactive)	0.0548	0.415	0.862	-0.15
C=CCC(OC(C)=O)[C@@H]1[C@@H](N(Cc2cccc3ccccc23)C(=O)Cc2ccc(F)cc2)c2cc(OCCCO)ccc2N1C(=O)c1ccc2ccccc2c1 (stereo not given in full)	-0.209	-0.19 (inactive)	1.43 (inactive)	-0.235 (inactive)	0.226	0.693 (inactive)	0.0261	0.154	0.268	-0.0967
C=CCC(OC(C)=O)[C@@H]1[C@@H](N(Cc2ccc(-c3ccccc3)cc2)C(=O)c2ccc(-c3ccccc3)cc2)c2cc(OCCCO)ccc2N1C(=O)c1ccc2ccccc2c1 (stereo not given in full)	0.636	-0.737 (inactive)	0.109 (inactive)	-0.38 (inactive)	1.17	-0.728 (inactive)	0.0008	0.479	0.306	-0.0531
[N-]=[N+]=Nc1ccccc1C[C@@]1(C(N)=O)N=C(c2ccc(OCCCO)cc2)O[C@@H]1c1ccccc1N=[N+]=[N-]	0.319	-0.974 (inactive)	-1.01 (inactive)	-0.933 (inactive)	2.05	0.905 (inactive)	0.281	-0.467	0.0955	0.639
CC(CO)N1C(=O)[C@]2(C)C3C(=O)OCCC/C=C\[C@H]3OC23C=CCN(c2ccc(Cl)cc2)C(=O)[C@@H]13 (stereo not given in full)	-1.06	0.0276 (inactive)	-0.358 (inactive)	-0.14 (inactive)	-1.08	0.525 (inactive)	-0.152	-0.554	-0.162	-0.165
CN(C)C(=O)[C@@]1(Cc2ccccc2)N=C(c2ccc(OCCCO)cc2)O[C@H]1c1ccccc1	0.584	-0.826 (inactive)	-2.23 (inactive)	0.221 (inactive)	3.4	0.982 (inactive)	0.344	-0.642	0.229	0.642
CCOC(=O)C1=C[C@@H](c2ccccc2)N(S(=O)(=O)c2ccc(C)cc2)[C@H]1c1ccc(OC)cc1	1.24	-1.13 (inactive)	1.29 (inactive)	0.698 (inactive)	2.71	-0.685 (inactive)	0.338	0.221	1.14	0.756
C=CC[C@]1(C(=O)N2CCCCC2)N=C(c2ccc(OCCCO)cc2)O[C@H]1c1ccccc1CN=[N+]=[N-]	1.54	-1.66 (inactive)	-0.442 (inactive)	-0.837 (inactive)	3.19	0.937 (inactive)	-0.013	0.562	1.08	-0.0512
COc1cccc(C)c1NC(=O)O[C@H]1[C@H](OC(=O)Nc2ccccc2-c2ccccc2)[C@H](OC(=O)Nc2ccccc2-c2ccccc2)[C@@H](OC)O[C@@H]1CO	1.54	1.24 (inactive)	0.671 (inactive)	5.69 (inactive)	3.18	0.0918 (inactive)	0.225	1.14	1.07	-0.0824
C#Cc1cc2ccccc2oc1=O	0.914	-1.81 (inactive)	-7.83 (inactive)	-1.11 (inactive)	0.969	-1.45 (inactive)	-0.313	-2.71	-1.32	-0.325
COCCCNC(=O)[C@@]1(Sc2ccc(C)cc2)CC(=O)N(C2Cc3ccccc3C2)[C@@H]1c1ccc(CO)cc1	0.585	0.0853 (inactive)	-1 (inactive)	-0.798 (inactive)	3.11	-1.27 (inactive)	-0.236	-1.72	-0.314	-0.254
CC(C)N1C(=O)C[C@@](C(=O)O)(c2ccc([N+](=O)[O-])cc2)[C@H]1c1ccc(CO)cc1	1.01	0.548 (inactive)	-0.996 (inactive)	-0.265 (inactive)	2.72	1.27 (inactive)	0.0511	-1.13	0.0599	-0.158
CCOC(=O)C[C@H]1[C@H](OC(=O)c2ccccc2-c2ccccc2)[C@@H](NC(=O)c2ccc3ccccc3n2)c2cc(OCCCO)ccc2N1C(=O)Cc1ccc(OC)cc1	0.115	0.59 (inactive)	-0.167 (inactive)	-0.0843 (inactive)	0.346	-0.776 (inactive)	-0.111	0.287	0.384	-0.12
CC(C)N1C(=O)c2ccccc2[C@@H](C(=O)NCCN2CCOCC2)[C@@H]1c1ccc(CO)cc1	-1.01	0.696 (inactive)	0.098 (inactive)	0.673 (inactive)	0.518	-0.589 (inactive)	-0.0613	-0.465	-0.616	-0.212
